# Assay results: PubChem BioAssay (Tox21)
# Where “and” joins values, the source holds several entries; their conditions need not be identical. Equal entries are not always repeated. Values without a mark were called inactive. Results filed as inconclusive are left out. Where a call stands in place of a potency, no number is given. Calls of active or inactive are those of the source. Unless noted, the call rests on the fitted dose curve.
# What was measured:
# [1] = Nuclear factor erythroid 2-related factor 2/antioxidant responsive element (Nrf2/ARE) small molecule agonists: qHTS cell viability counter screen in human keratinocytes (AID 1919968; active means well fitted curve in the direction sought with a large enough effect in the repeat runs; an effect the other way counts as inactive or inconclusive; further: nearly all actives have a fitted effect of over 55% in size; further: potency means the concentration at half of the fitted maximal effect)
# Method in brief: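 In human HaCaT keratinocytes stably expressing an ARE-driven luciferase, compound exposure lasted 23 h at 37 C under 5% CO2. Viable cells are quantified with a protease-based fluorogenic reagent (CellTiter-Fluor) read 1 h after addition.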
# [2] = Nuclear factor erythroid 2-related factor 2/antioxidant responsive element (Nrf2/ARE) small molecule agonists: luciferase reporter gene qHTS assay in human keratinocytes (AID 1919969); further: nearly all actives have a fitted effect of over 35% in size; further: potency means the concentration at half of the fitted maximal effect
# [3] = target: Gonadotropin-releasing hormone receptor (Homo sapiens) (UniProt P30968); assay: Human gonadotropin-releasing hormone receptor (GnRHR) small molecule agonists, calcium flux assay in GnRHR-HEK293 cells (AID 1920063); further: nearly all actives have a fitted effect of over 35% in size
# Gonadotropin-releasing hormone receptor (Homo sapiens), sequence (P30968 whole entry, looked up): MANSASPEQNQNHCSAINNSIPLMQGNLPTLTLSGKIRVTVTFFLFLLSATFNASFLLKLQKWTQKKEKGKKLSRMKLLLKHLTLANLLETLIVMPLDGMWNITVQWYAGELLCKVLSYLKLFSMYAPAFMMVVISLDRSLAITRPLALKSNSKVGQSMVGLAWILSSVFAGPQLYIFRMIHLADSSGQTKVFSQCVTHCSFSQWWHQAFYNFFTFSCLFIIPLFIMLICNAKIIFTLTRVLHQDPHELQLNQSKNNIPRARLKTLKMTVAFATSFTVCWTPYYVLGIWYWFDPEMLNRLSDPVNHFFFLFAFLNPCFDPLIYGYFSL
# Method in brief: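 Intracellular calcium rise is the read-out: engineered human GnRHR HEK293 cells, dye-loaded, are exposed to DMSO-dissolved compounds and fluorescence at Ex/Em 480/540 is tracked for 3 min.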
# [4] = target: KiSS-1 receptor (Homo sapiens) (UniProt Q969F8); assay: Human kisspeptin (KISS1R) small molecule agonists, calcium flux assay in KISS1R-HEK293 cells (AID 1920064; active means well fitted curve in the direction sought with a large enough effect in the repeat runs; an effect the other way counts as inactive or inconclusive)
# KiSS-1 receptor (Homo sapiens), sequence (Q969F8 whole entry, looked up): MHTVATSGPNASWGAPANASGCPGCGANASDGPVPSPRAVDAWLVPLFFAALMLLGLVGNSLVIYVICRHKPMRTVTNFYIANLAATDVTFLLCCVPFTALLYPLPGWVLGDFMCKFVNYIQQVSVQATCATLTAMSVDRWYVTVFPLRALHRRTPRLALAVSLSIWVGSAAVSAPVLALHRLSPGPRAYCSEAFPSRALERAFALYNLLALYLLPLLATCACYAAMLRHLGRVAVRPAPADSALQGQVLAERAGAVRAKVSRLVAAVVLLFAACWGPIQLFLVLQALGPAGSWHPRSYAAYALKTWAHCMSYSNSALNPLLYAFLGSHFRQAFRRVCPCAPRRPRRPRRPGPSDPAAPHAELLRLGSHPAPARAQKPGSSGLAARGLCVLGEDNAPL
# Method in brief: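 Concentration-response testing used 15 concentrations in triplicate on human KISS1R-expressing HEK293 cells. Calcium-dependent fluorescence (Ex/Em 480/540) was followed kinetically for 3 min after compound transfer.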
# [5] = G protein-coupled receptor (GPCR) small molecule agonists, calcium flux assay: HEK293 wild type cell line counter screen (AID 1920065)
# Method in brief: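 Fluorescence intensity signals activation. After overnight (18 h) culture and a 1 h calcium dye load at 37 C, compounds are added by pin tool and the plate read at 480/540 nm for 3 min in 1 s steps.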
# [6] = p53 small molecule agonists, cell-based qHTS assay with human liver microsomes: qHTS cell viability counter screen (AID 1963579); further: nearly all actives have a fitted effect of over 45% in size; further: potency means the concentration at half of the fitted maximal effect
# Method in brief: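 Metabolic activation used human liver microsomes and NADPH, both 0.5 mg/mL final, over 16 hours at 37 C on p53RE-bla cells (4,000/well). Cytotoxicity measured by CellTiter-Glo luminescence, 30 min at room temperature.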
# [7] = p53 small molecule agonists, cell-based qHTS assay with rat liver microsomes: qHTS cell viability counter screen (AID 1963580); further: nearly all actives have a fitted effect of over 45% in size; further: potency means the concentration at half of the fitted maximal effect
# Method in brief: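 Luminescent ATP readout (CellTiter-Glo, 30 min at room temperature) reports viability of p53RE-bla HCT-116 cells after 16 h at 37 C with test compounds under metabolic activation by rat liver microsomes and NADPH at 0.5 mg/mL final each.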
# [8] = p53 small molecule agonists, cell-based qHTS assay (AID 1963582; active means well fitted activation curve with a large enough effect in the signal ratio in the repeat runs, not every such curve was filed as active; the % refers to the signal ratio)
# Method in brief: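 After plating, p53RE-bla cells sat 5 h in the incubator; compounds or DMSO vehicle were pinned in; a 16 h incubation at 37 C followed; FRET substrate was added and, 2 h later at RT, fluorescence was measured.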
# [9] = target: 5-hydroxytryptamine receptor 2A (Homo sapiens) (UniProt P28223); assay: 5-hydroxytryptamine receptor 2A (HTR2A) small molecule antagonists, cell-based qHTS assay (AID 1963586); further: nearly all actives have a fitted effect of over 45% in size
# 5-hydroxytryptamine receptor 2A (Homo sapiens), sequence (P28223 whole entry, looked up): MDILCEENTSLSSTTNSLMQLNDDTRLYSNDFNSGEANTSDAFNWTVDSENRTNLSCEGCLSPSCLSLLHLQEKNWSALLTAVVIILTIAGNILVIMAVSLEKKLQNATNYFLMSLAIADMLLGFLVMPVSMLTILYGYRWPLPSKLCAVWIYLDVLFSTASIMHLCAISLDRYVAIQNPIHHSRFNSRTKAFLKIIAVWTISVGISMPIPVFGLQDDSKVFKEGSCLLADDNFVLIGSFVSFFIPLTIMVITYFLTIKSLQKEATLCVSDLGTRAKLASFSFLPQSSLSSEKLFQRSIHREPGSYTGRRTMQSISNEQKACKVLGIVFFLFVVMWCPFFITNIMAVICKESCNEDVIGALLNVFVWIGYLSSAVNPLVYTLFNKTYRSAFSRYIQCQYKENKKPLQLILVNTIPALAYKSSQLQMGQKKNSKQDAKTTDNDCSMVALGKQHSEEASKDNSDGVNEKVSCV
# Method in brief: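 CHO cells stably expressing human HTR2A were plated for 18 h at 37 C, then loaded with calcium dye for 1 h. Compounds were preincubated 5 min at room temperature before DOI (4 nM solution) was added. Kinetic fluorescence was read for 3 min.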
# [10] = target: 5-hydroxytryptamine receptor 2A (Homo sapiens) (UniProt P28223); assay: 5-hydroxytryptamine receptor 2A (HTR2A) small molecule agonists, cell-based qHTS assay (AID 1963587); further: nearly all actives have a fitted effect of over 30% in size
# Method in brief: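 HTR2A-CHO cells, plated 18 h at 37 C/5% CO2, dye-loaded 1 h at 37 C; compounds in DMSO added by pin tool (agonist mode). Intracellular calcium flux read as kinetic fluorescence on FDSS over 2 min at 1 s intervals.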
# [11] = target: Muscarinic acetylcholine receptor M1 (Homo sapiens) (UniProt P11229); assay: Cholinergic receptor muscarinic 1 (CHRM1) small molecule agonists, cell-based qHTS assay (AID 1963589); further: nearly all actives have a fitted effect of over 35% in size
# Muscarinic acetylcholine receptor M1 (Homo sapiens), sequence (P11229 whole entry, looked up): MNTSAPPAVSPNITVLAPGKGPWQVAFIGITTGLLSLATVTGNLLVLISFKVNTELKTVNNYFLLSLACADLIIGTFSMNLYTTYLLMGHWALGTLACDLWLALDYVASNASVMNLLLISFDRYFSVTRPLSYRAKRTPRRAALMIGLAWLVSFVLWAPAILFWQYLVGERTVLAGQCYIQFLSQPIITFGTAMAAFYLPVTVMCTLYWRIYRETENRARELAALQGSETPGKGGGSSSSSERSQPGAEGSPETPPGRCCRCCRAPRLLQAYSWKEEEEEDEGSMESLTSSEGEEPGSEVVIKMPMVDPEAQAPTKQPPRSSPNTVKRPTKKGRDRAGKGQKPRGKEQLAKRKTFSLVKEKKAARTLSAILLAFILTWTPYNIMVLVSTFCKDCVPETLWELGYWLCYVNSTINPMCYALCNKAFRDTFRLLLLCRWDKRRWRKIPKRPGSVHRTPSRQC
# Method in brief: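 Fluorescent calcium dye reports M1 activation in stably transfected CHO cells. Compounds, 15 concentrations, added after 1 h dye loading at 37 C; kinetic reading at 1 sec intervals.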
# [12] = cAMP Responsive Elements (CRE) small molecule agonists, cell-based qHTS assay (AID 1963590)
# Method in brief: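 Compound exposure lasted 3 h at 37 C/5% CO2 in CRE-bla HEK 293T cells grown in assay medium with 10% dialyzed FBS and 25 mM HEPES. Reporter signal came from LiveBLAzer B/G FRET substrate, 2 h, room temperature.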
# [13] = cAMP Responsive Elements (CRE) small molecule antagonists, cell-based qHTS assay (AID 1963591; active means well fitted inhibition curve with a large enough effect in the signal ratio in the repeat runs, not every such curve was filed as active; the % refers to the signal ratio)
# Method in brief: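 Stimulation used NKH477 at a final 0.25 uM for 3 h in compound-treated CRE-bla HEK293T cells, seeded 18 h beforehand. Reporter activity was measured with LiveBLAzer B/G FRET substrate after 2 h at room temperature.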
# [14] = target: Beta-2 adrenergic receptor (Homo sapiens) (UniProt P07550); assay: Adrenergic beta2 receptor (ADRB2) small molecule antagonists, cell-based qHTS assay (AID 1963592); further: series mostly up to about 92 µM; nearly all actives have a fitted effect of over 50% in size
# Beta-2 adrenergic receptor (Homo sapiens), sequence (P07550 whole entry, looked up): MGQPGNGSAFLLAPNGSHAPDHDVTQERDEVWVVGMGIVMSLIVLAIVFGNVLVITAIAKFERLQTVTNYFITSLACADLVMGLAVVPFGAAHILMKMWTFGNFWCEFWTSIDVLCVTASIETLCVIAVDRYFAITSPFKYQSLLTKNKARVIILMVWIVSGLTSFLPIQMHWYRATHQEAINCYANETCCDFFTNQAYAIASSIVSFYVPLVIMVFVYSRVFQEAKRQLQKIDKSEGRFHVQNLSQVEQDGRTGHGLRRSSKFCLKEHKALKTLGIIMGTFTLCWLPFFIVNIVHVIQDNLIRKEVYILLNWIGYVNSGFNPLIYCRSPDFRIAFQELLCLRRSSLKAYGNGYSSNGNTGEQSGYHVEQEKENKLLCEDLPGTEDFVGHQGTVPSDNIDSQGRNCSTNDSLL
# Method in brief: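 Assay format: CHO-ADRB2 cells, 18-20hr seeding at 37C/5% CO2, then compound plus 1nM isoproterenol agonist mix for 0.5hr RT. Homogeneous time-resolved fluorescence cAMP detection after 1hr, expressed as 665/615 nm ratio.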
# [15] = target: D(2) dopamine receptor (Homo sapiens) (UniProt P14416); assay: Dopamine D2 receptor (DRD2) small molecule agonists, cell-based qHTS assay (AID 1963594); further: nearly all actives have a fitted effect of over 35% in size
# D(2) dopamine receptor (Homo sapiens), sequence (P14416 whole entry, looked up): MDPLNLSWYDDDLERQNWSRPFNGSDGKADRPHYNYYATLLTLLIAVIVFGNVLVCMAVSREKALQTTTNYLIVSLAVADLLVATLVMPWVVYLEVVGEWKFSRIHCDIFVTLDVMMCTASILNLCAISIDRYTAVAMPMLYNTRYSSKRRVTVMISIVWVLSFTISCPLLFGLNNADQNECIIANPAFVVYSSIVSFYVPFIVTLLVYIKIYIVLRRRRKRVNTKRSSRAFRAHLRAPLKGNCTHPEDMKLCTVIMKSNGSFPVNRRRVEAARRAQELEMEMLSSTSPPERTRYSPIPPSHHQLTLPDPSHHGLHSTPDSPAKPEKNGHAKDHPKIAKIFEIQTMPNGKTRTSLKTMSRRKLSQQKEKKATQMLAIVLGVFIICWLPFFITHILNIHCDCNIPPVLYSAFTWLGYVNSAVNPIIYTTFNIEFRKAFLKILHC
# Method in brief: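 HEK293 cells stably expressing DRD2 were cultured 24 h at 37 C, then given Ro20-1724 (0.1 mM final) and compounds for 10 min at room temperature. NKH477 (200nM) was then added for 30 min. cAMP was read by HTRF.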
# [16] = target: D(2) dopamine receptor (Homo sapiens) (UniProt P14416); assay: Dopamine D2 receptor (DRD2) small molecule antagonists, cell-based qHTS assay (AID 1963595; active means well fitted inhibition curve with a large enough effect in the signal ratio in the repeat runs, with a control signal flat; the % refers to the signal ratio)
# Method in brief: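 Antagonism was scored as restored cAMP in HEK293-DRD2 cells. These cells were stimulated with 200 nM NKH477 and 12 nM quinpirole for 30 min at room temperature, in the presence of 0.1 mM Ro20-1724.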
# [17] = p53 small molecule agonists, cell-based qHTS assay with rat liver microsomes (AID 1963578)
# Method in brief: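 Metabolic activation by rat liver microsomes and NADPH, each 0.5 mg/mL final, added right after compounds to p53RE-bla reporter cells (4,000/well, plated 5 h earlier). 16 h at 37 C, then LiveBLAzer substrate for 2 h at room temperature in the dark; fluorescence read-out.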
# [18] = p53 small molecule agonists, cell-based qHTS assay: qHTS cell viability counter screen (AID 1963581); further: nearly all actives have a fitted effect of over 45% in size; further: potency means the concentration at half of the fitted maximal effect
# Method in brief: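 Luminescence from CellTiter-Glo, reflecting ATP content, serves as the cytotoxicity measure; it is taken after the 2 h reporter substrate step in HCT-116 p53RE-bla cells dosed for 16 h at 37 C.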
# [19] = target: Muscarinic acetylcholine receptor M1 (Homo sapiens) (UniProt P11229); assay: Cholinergic receptor muscarinic 1 (CHRM1) small molecule antagonists, cell-based qHTS assay (AID 1963588); further: nearly all actives have a fitted effect of over 40% in size
# Method in brief: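 Compounds were tested at 15 concentrations in three independent runs. Dye-loaded CHRM1-CHO cells were exposed 5 min at room temperature before stimulation by acetylcholine added at 50nM. Intracellular calcium was read kinetically on FDSS for 3 min.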
# [20] = target: Beta-2 adrenergic receptor (Homo sapiens) (UniProt P07550); assay: Adrenergic beta2 receptor (ADRB2) small molecule agonists, cell-based qHTS assay (AID 1963593);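 further: CHO cells stably overexpressing human ADRB2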
# Method in brief: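 CHO cells stably over-expressing ADRB2 were plated overnight at 37C, then dosed with compounds plus a stimulation mix containing 100uM IBMX and 25uM Ro-20-1724 for 0.5hr at room temperature. cAMP was measured by HTRF competition, 1hr.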
smiles,measurement,setting,value
CCCCCCCCCCCCCCCC(=O)OC,"activity change, negative = cytotoxicity",[1],3.99% [at 19 µM]
same,"activity, positive = activation",[2],0.79% [at 19 µM]
same,activity change,[3],"0.561% [at 11.8 µM, active compounds read high]"
same,activation,[4],-2.17% [at 15.8 µM]
same,activation,[5],0.455% [at 11.8 µM]
same,"activity change, negative = cytotoxicity",[6],-1.62% [at 13.5 µM]
same,"activity change, negative = cytotoxicity",[7],-0.0573% [at 13.5 µM]
same,activation,[8],-4.84% [at 13.5 µM]
same,"activity, negative = inhibition",[9],-2.95% [at 12.7 µM]
same,activation,[10],-0.493% [at 15.9 µM]
same,activation,[11],-0.393% [at 15.8 µM]
same,activation,[12],-0.453% [at 19 µM]
same,"activity change, negative = inhibition",[13],-6.58% [at 18.9 µM]
same,"activity change, negative = inhibition",[14],5.87% [at 19 µM]
same,activation,[15],0.309% [at 19 µM]
same,"activity change, negative = inhibition",[16],-0.0877% [at 18.9 µM]
CN(C)c1ccc(C(=C2C=CC(=[N+](C)C)C=C2)c2ccc(N(C)C)cc2)cc1,Potency,[1],7.66 µM (active) and 13.7 µM (active)
same,Potency,[2],6.08 µM (active)
same,Potency,[3],inactive
same,Potency,[4],inactive
same,Potency,[5],inactive
same,Potency,[17],inactive
same,Potency,[6],32.2 µM (active) and 40.8 µM (active)
same,Potency,[7],22.8 µM (active) and 36.3 µM (active)
same,Potency,[18],18.1 µM (active) and 40.8 µM (active) and 17.8 µM (active)
same,Potency,[8],inactive
O=C(O)[C@H](O)[C@@H](O)[C@H](O[C@@H]1O[C@H](CO)[C@H](O)[C@H](O)[C@H]1O)[C@H](O)CO,Potency,[1],inactive
same,Potency,[2],inactive
same,Potency,[3],inactive
same,Potency,[4],inactive
same,Potency,[5],inactive
same,Potency,[6],inactive
same,Potency,[7],inactive
same,Potency,[18],inactive
same,Potency,[8],inactive
same,Potency,[9],inactive
same,Potency,[19],inactive
same,Potency,[11],inactive
same,Potency,[12],inactive
same,Potency,[13],inactive
same,Potency,[20],inactive
same,Potency,[15],inactive
same,Potency,[16],inactive
OCC1(CO)COCOC1,Potency,[1],inactive
same,Potency,[2],inactive
same,Potency,[3],inactive
same,Potency,[4],inactive
same,Potency,[5],inactive
same,Potency,[6],inactive
same,Potency,[7],inactive
same,Potency,[18],inactive
same,Potency,[8],inactive
same,Potency,[10],inactive
same,Potency,[19],inactive
same,Potency,[11],inactive
same,Potency,[12],inactive
same,Potency,[13],inactive
same,Potency,[14],inactive
same,Potency,[20],inactive
same,Potency,[15],inactive
same,Potency,[16],inactive
CC[C@]12CCCN3CCc4c(n(c5ccccc45)[C@@](O)(C(=O)OC)C1)[C@@H]32,Potency,[1],inactive
same,Potency,[2],inactive
same,Potency,[3],inactive
same,Potency,[4],inactive
same,Potency,[5],inactive
same,Potency,[6],inactive
same,Potency,[7],inactive
same,Potency,[9],inactive
same,Potency,[10],inactive
same,Potency,[19],inactive
same,Potency,[11],inactive
same,Potency,[12],inactive
same,Potency,[13],inactive
same,Potency,[20],inactive
same,Potency,[15],inactive
same,Potency,[16],inactive
CCCCC1CCC(O)CC1 (stereo not given),Potency,[1],inactive
same,Potency,[2],inactive
same,Potency,[3],inactive
same,Potency,[4],inactive
same,Potency,[5],inactive
same,Potency,[6],inactive
same,Potency,[18],inactive
same,Potency,[8],inactive
same,Potency,[9],inactive
same,Potency,[19],inactive
same,Potency,[11],inactive
same,Potency,[12],inactive
same,Potency,[13],inactive
same,Potency,[14],inactive
same,Potency,[20],inactive
same,Potency,[15],inactive
same,Potency,[16],inactive
O=c1[nH][nH]c(=O)c2cc([N+](=O)[O-])ccc12,Potency,[1],inactive
same,Potency,[2],inactive
same,Potency,[3],inactive
same,Potency,[4],inactive
same,Potency,[5],inactive
same,Potency,[6],inactive
same,Potency,[7],inactive
same,Potency,[8],inactive
same,Potency,[10],inactive
same,Potency,[19],inactive
same,Potency,[11],inactive
same,Potency,[12],inactive
same,Potency,[13],inactive
same,Potency,[14],inactive
same,Potency,[20],inactive
same,Potency,[15],inactive
